Inconclusive results are not listed. Calls of active or inactive are those of the source. Unless noted, calls follow the shape of the dose curve; as a rule, active = well fitted curve in the direction sought with a large enough effect in the repeat runs; inconclusive = weak or mixed curves; inactive = no such curve, though single readings can be large; an effect the other way counts as inactive or inconclusive.
What was measured:
[1] = qHTS assay for small molecule agonists of the p53 signaling pathway (AID 651631; calls by dose curve; also: nearly all actives have a fitted effect of over 15% in size)
In short: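 Agonist mode screen using a stably integrated beta-lactamase gene under p53 response elements in HCT-116 cells. Compound exposure lasts 16 h at 37 °C; fluorescence intensity is measured following 2 h FRET substrate loading.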

[2] = qHTS assay for small molecules that induce genotoxicity in human embryonic kidney cells expressing luciferase-tagged ATAD5 (AID 651632); also: nearly all actives have a fitted effect of over 15% in size
In short: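 Cells were seeded at 2,000 per well, dosed with compound, and incubated 16 hr at 37C in 5% CO2. Luciferase activity was then quantified after a 30 min room-temperature incubation with Amplite.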

[3] = qHTS assay for small molecule agonists of the p53 signaling pathway - cell viability (AID 651633; calls by dose curve;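 also: p53RE-bla HCT reporter cells with a stable beta-lactamase p53 reporter; series mostly up to about 83 µM; nearly all actives have a fitted effect of over 30% in size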)
In short: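 p53RE-bla cells were treated with compound for 16 hours at 37 C. Cytotoxicity was then measured as CellTiter-Glo luminescence after 30 min at room temperature.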

[4] = qHTS assay for small molecule disruptors of the mitochondrial membrane potential - cell viability (AID 720634; calls by dose curve;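 also: human HepG2 liver cancer cells; series mostly up to about 83 µM; nearly all actives have a fitted effect of over 20% in size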)
In short: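 Cytotoxicity was measured by ATP quantitation in HepG2 wells that had first been treated with compound for 1 hr and stained with m-MPI dye; CellTiter-Glo incubation was 30 min at room temperature.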

[5] = qHTS assay for small molecule disruptors of the mitochondrial membrane potential (AID 720635); also: potency is read from the fitted curve at half-maximal effect
In short: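 HepG2 cells exposed to compound 1 hr at 37C, then Mito-MPS dye 30 min. Ratio read of aggregate (540/590 nm) versus monomer (490/535 nm) fluorescence.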

[6] = qHTS assay to test for compound auto fluorescence at 535 nm (green) in HepG2 cells (AID 720675)
[7] = qHTS assay to test for compound auto fluorescence at 590 nm (red) in HEK293 cells (AID 720679)
In short: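 Each well held 2,000 HEK293 cells in medium containing 10% dialyzed FBS. Following 4-5 hr attachment at 37C, 23 nL test compound or DMSO was added; plates sat overnight, and red fluorescence (540/590nm) was recorded.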

[8] = qHTS assay to test for compound auto fluorescence at 535 nm (green) in HEK293 cells (AID 720680)
[9] = qHTS assay to test for compound auto fluorescence at 460 nm (blue) in HEK293 cell free culture (AID 720681)
In short: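 Compounds were added to cell-free DMEM with 10% FBS and fluorescence read directly. The blue channel used 405 nm excitation and 460 nm emission, with triamterene as the reference fluorophore.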

[10] = qHTS assay to test for compound auto fluorescence at 535 nm (green) in HEK293 cell free culture (AID 720682)
In short: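 No cells present: wells hold DMEM supplemented with 10% FBS, into which compound or vehicle is pinned. Green emission is then recorded (485 nm excitation, 535 nm emission) and scaled to fluorescein.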

[11] = qHTS assay to test for compound auto fluorescence at 590 nm (red) in HEK293 cell free culture (AID 720683)
In short: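 Cell-free wells of DMEM with 10% FBS received compound, and intrinsic fluorescence was read at excitation/emission 540/590 nm. Values expressed as equivalence to Rose Bengal sodium.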

[12] = qHTS assay to test for compound auto fluorescence at 590 nm (red) in HepG2 cell free culture (AID 720684)
In short: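 Rose Bengal sodium served as the reference for red signal. Test compounds were dispensed into serum-containing MEM (10% FBS) without cells, and plates were read at 540/590 nm.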

[13] = qHTS assay to test for compound auto fluorescence at 460 nm (blue) in HepG2 cell free culture (AID 720685)
In short: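 Cell-free plates of MEM plus 10% FBS received 23 nL compound or DMSO vehicle; blue-channel (405/460 nm) intensity scored against triamterene as reference fluorophore.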

[14] = qHTS assay to test for compound auto fluorescence at 535 nm (green) in HepG2 cell free culture (AID 720686)
[15] = qHTS assay to test for compound auto fluorescence at 460 nm (blue) in HepG2 cells (AID 720687)
In short: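 HepG2 cells in MEM with 10% FBS, attached overnight at 37 C, were exposed to compound or DMSO for 1 hr at 37 C, 5% CO2. Blue fluorescence was read at 405/460 nm, with triamterene as reference fluorophore.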

[16] = qHTS assay to test for compound auto fluorescence at 590 nm (red) in HepG2 cells (AID 720674)
In short: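 Seeding: 2,000 HepG2 cells/well, MEM/10% FBS, overnight 37 C. Dosing: compound vs DMSO. Incubation: 1 hr, 37 C, 5% CO2. Read: fluorescence 540 ex/590 em, Rose Bengal sodium as red reference.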

[17] = qHTS assay to test for compound auto fluorescence at 460 nm (blue) in HEK293 cells (AID 720678)
In short: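 Cells were seeded and left to adhere for 4-5 hr at 37C. Compounds were then pin-transferred. After an overnight incubation at 37C under 5% CO2, intrinsic fluorescence at 405/460 nm was measured and referenced to triamterene.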

[18] = target: Glucocorticoid receptor (Homo sapiens) (UniProt P04150); assay: qHTS assay to identify small molecule agonists of the glucocorticoid receptor (GR) signaling pathway (AID 720691; active = well fitted activation curve with a large enough effect in the signal ratio in the repeat runs, not every such curve was filed as active; the % refers to the signal ratio)
Chain of Glucocorticoid receptor (Homo sapiens) (P04150 whole entry, looked up): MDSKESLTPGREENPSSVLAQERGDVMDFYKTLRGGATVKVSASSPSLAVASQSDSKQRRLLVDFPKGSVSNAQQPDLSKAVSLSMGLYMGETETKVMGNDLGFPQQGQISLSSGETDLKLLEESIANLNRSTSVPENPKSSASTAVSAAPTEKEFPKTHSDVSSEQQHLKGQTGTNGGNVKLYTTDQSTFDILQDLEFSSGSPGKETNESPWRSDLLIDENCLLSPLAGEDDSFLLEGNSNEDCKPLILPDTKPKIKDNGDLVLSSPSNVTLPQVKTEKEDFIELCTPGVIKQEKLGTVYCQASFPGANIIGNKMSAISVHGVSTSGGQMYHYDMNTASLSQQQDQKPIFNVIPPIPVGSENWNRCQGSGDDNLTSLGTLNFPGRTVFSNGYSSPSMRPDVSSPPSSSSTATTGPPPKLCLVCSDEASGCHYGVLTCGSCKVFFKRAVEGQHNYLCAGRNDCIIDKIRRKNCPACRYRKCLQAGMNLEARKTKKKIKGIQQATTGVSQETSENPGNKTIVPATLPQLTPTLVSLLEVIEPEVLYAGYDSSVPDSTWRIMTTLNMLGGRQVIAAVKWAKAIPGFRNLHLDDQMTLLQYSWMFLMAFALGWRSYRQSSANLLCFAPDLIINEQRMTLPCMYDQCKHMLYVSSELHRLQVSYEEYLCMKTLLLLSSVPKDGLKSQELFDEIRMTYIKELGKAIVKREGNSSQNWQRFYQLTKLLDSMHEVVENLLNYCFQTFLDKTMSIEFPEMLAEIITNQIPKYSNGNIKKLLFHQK
In short: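 Steps: seed GR-bla HeLa cells, incubate 4 h at 37 C/5% CO2; pin-transfer DMSO-dissolved compounds; incubate 18 h at 37 C; add LiveBLAzer B/G FRET substrate; after 2 h at room temperature, measure fluorescence.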

[19] = target: Glucocorticoid receptor (Homo sapiens) (UniProt P04150); assay: qHTS assay to identify small molecule antagonists of the glucocorticoid receptor (GR) signaling pathway (AID 720692; active = well fitted inhibition curve with a large enough effect in the signal ratio in the repeat runs, not every such curve was filed as active; the % refers to the signal ratio)
In short: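 Antagonism was scored as loss of dexamethasone-driven (5 nM final) reporter signal in HeLa cells bearing a glucocorticoid response element–beta-lactamase construct, after 18 h compound exposure at 37 C and 2 h FRET substrate loading.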

[20] = qHTS assay for small molecules that induce genotoxicity in human embryonic kidney cells expressing luciferase-tagged ATAD5 - cell viability (AID 651634; calls by dose curve; also: nearly all actives have a fitted effect of over 25% in size)
In short: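 Cells (HEK293T, luciferase-tagged ATAD5) are seeded at 2,000 per well, dosed with compound or DMSO vehicle, and incubated 15.5 hr at 37C and 5% CO2. CellTiter-Fluor is added for 30 min before fluorescence is measured.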
% is scaled to controls: 0 for no effect and ±100 for the full control effect.

CC(=O)CC(c1ccc([N+](=O)[O-])cc1)c1c(O)c2ccccc2oc1=O (stereo unspecified)
active: Potency [5] 7.17 µM
inactive: Potency [1] | Potency [2] | Potency [3] | Potency [4] | fluorescence, % of fluorescein control [6] 0.0036% [at 18.6 µM] | fluorescence, % of fluorescent control [7] 0.088% [at 18.6 µM] | fluorescence, % of fluorescein [8] 0.0049% [at 18.6 µM] | fluorescence, % of fluorescent control [9] -0.0081% [at 18.6 µM] | activity change [10] 0.0438% [at 18.6 µM] | fluorescence, % of fluorescent control [11] -0.0043% [at 18.6 µM] | fluorescence, % of Rose Bengal [12] 0.571% [at 18.6 µM] | fluorescence, % of fluorescent control [13] -0.0473% [at 18.6 µM] | fluorescence, % of fluorescein control [14] 0.0092% [at 18.6 µM] | fluorescence, % of fluorescent control [15] -0.107% [at 18.6 µM]

Nc1ccc(S(=O)(=O)O)c(N)c1
inactive: Potency [1] | Potency [2] | Potency [3] | Potency [4] | outcome [16] | outcome [6] | Potency [17] | outcome [7] | outcome [8] | Potency [9] | outcome [10] | outcome [11] | outcome [12] | outcome [14] | Potency [18] | Potency [19]

c1ccc(COCc2ccccc2)cc1
inactive: Potency [1] | Potency [2] | Potency [3] | Potency [4] | Potency [5] | outcome [16] | outcome [6] | Potency [17] | outcome [7] | Potency [9] | outcome [10] | outcome [11] | outcome [12] | Potency [13] | outcome [14] | Potency [15] | Potency [18] | Potency [19]

CCCCCCCCCCCC[N+](C)(C)CCCS(=O)(=O)[O-]
inactive: Potency [1] | Potency [2] | Potency [3] | Potency [20] | Potency [5] | outcome [16] | outcome [6] | Potency [17] | outcome [7] | Potency [9] | outcome [10] | outcome [11] | outcome [12] | Potency [13] | outcome [14] | Potency [15] | Potency [18]

O=S1OCCO1
inactive: Potency [1] | Potency [2] | Potency [3] | Potency [20] | outcome [16] | outcome [6] | outcome [7] | outcome [8] | Potency [9] | outcome [10] | outcome [11] | outcome [12] | Potency [13] | outcome [14] | Potency [15]
